Source: PubChem (University of Kansas High Throughput Screening Laboratory)
mHTT CaM bind: disrupts binding of mutant huntingtin to calmodulin | 3.6% of 190,000 active | AlphaScreen His-mHTT/GST-CaM binding, luminescence | P42858 | inhibition, % at 15 µM
Pf apPOL block: Pf-apPOL DNA polymerase inhibition | Recombinant Pf-apPOL, molecular beacon fluorescence, 1.5 h | inhibition, % at 10 µM | 0.25% of 210,000 active
Large screens that a line does not name were inactive; ! = not confirmed by another sample. Hits are enriched below; roughly 3.5% of the tested compounds scored in any of these assays. Cut-off read from the data, not from the text of the source: active = inhibition above about 50%; inactive = the rest.

CN1CCCN(Cc2c[nH]c3ccccc23)CC1	none
CN1CCc2[nH]c(=S)c(C#N)c(-c3cccs3)c2C1	mHTT CaM bind 52.3 (no result: Pf apPOL block)
CC12CN3CC(C)(CN(C1)C3c1ccccn1)C2O (stereo unspecified)	mHTT CaM bind 100.2
COC(=O)c1cc(C=C(C#N)C#N)cn1C	none (no result: mHTT CaM bind)
O=[N+]([O-])c1cc(CN2CCN(Cc3ccccc3)CC2)ccc1O	none
O=c1c2ccccc2nc(/C=C/c2cccc([N+](=O)[O-])c2)n1-c1ccccn1	Pf apPOL block 91!
CC(C)Cc1ccc(C(C)C2=NCCN2)cc1 (stereo unspecified)	none
COc1cccc(-n2c(/C=C/c3cccc([N+](=O)[O-])c3)nc3ccccc3c2=O)c1	none
COc1ccc2c(c1)C1(CCN(C(=O)c3ccc(C)c(F)c3)C1)C(=O)N2C (stereo unspecified)	none
c1ccc2c(CN3CCC(N4CCCCC4)CC3)c[nH]c2c1	none
O=C1CC(=O)N(c2cccc(Cl)c2Cl)C(=O)N1	none
CC1N=C(c2ccccc2)c2ccccc2N(CC(=O)Nc2ccc(N(C)C)cc2)C1=O (stereo unspecified)	none
OC1C2(c3ccccc3)CN3CN(C2)CC1(c1ccccc1)C3 (stereo unspecified)	none
O=C(CN1CCN(c2ccc(F)cc2)CC1)Nc1ccc(Cl)cc1C(=O)c1ccccc1	mHTT CaM bind 72.4
COc1ccc(N2CCN(Cc3cccc(Cl)c3Cl)CC2)cc1	mHTT CaM bind 56
CN(C)C(=O)Oc1ccc2c(c1)OC(=CC=Cc1ccccc1)C2=O	mHTT CaM bind 59!
O=C1NC(=O)C2(C(=O)N1)C(c1ccccc1[N+](=O)[O-])NC(=O)NC2c1ccccc1[N+](=O)[O-] (stereo unspecified)	none
Nc1nc2ccccc2c(-c2cccc3ccccc23)c1CN1CC1	mHTT CaM bind 98 (no result: Pf apPOL block)
O=C(CN1C(=O)CN=C(c2ccccc2)c2cc(Cl)ccc21)Nc1cccc(C(F)(F)F)c1	mHTT CaM bind 82
Cc1ccc(C2=NCC(=O)Nc3ccc(Br)cc32)cc1	mHTT CaM bind 97.4
O=C(NC(O)C(Cl)(Cl)Cl)c1ccccc1O (stereo unspecified)	none
CN1CCc2[nH]c(=S)c(C#N)cc2C1	none (no result: Pf apPOL block)
O=C1OC(c2cncc(Br)c2)=N/C1=C/c1ccc(Cl)c(Cl)c1	none
Cc1cccc(-n2c(-c3cccnc3)nc3ccccc3c2=O)c1	mHTT CaM bind 100
COc1ccc(OC)c(C(c2c(O)c3ccccc3oc2=O)c2c(O)c3ccccc3oc2=O)c1	mHTT CaM bind 55.0
O=C(COc1ccc(Cl)cc1Cl)NO	none
Cc1ccc(-n2cccc2C=C2C(=O)NC(=O)NC2=O)cc1Cl	mHTT CaM bind 80
COc1cc(/C=C(\C)[N+](=O)[O-])cc(OC)c1OC	none
O=C1NC(=O)C(C2(O)C(=O)c3ccccc3C2=O)C(=O)N1	none
COc1cc(/C=C/[N+](=O)[O-])cc(Br)c1O	mHTT CaM bind 52.3
COc1ccc(N2CCN(Cc3ccc(F)cc3)CC2)cc1	none
CCN(C(=O)CN1C(=O)C(C)N=C(c2ccccc2)c2ccccc21)c1cccc(C)c1 (stereo unspecified)	none
Oc1cc(Cl)c(Cl)cc1O	none
Oc1c(Cl)cc(Cl)cc1CN1CCN(c2ccccc2)CC1	none
C=CCOc1ccc(C2SCC(=O)Nc3c2c(=O)[nH]n3C2CCCCC2)cc1 (stereo unspecified)	none
Cc1c(OC(=O)N(C)C)ccc2c1OC(=Cc1ccco1)C2=O	none
CN(C)C(=O)Oc1ccc2c(c1)OC(=Cc1ccncc1)C2=O	none
O=c1oc2ccccc2c(O)c1C(c1ccc([N+](=O)[O-])cc1)c1c(O)c2ccccc2oc1=O	mHTT CaM bind 71.0
O=P(Nc1ccccc1I)(Oc1ccccc1)Oc1ccccc1	none
Cc1cccc(CC(=O)N2CCCN(C3CCN(Cc4ccc(F)cc4)C3=O)CC2)c1 (stereo unspecified)	mHTT CaM bind 86
COc1cc(C2C(C#N)=C(N)Oc3c2c(=O)oc2ccccc32)cc(OC)c1O (stereo unspecified)	none
O=[N+]([O-])c1ccc(N2CCCCC2)c2nonc12	none (no result: mHTT CaM bind)
COc1ccc(N2CCN(Cc3cc(Br)ccc3OC)CC2)cc1	none
Cc1ccc(-c2nc3ccccc3c(=O)n2-c2cccnc2)cc1	none
Cc1cccc(-n2c(/C=C/c3cccnc3)nc3ccccc3c2=O)c1	mHTT CaM bind 100
CCCC[n+]1cc(N=C([O-])OC)on1	none (no result: Pf apPOL block)
O=[N+]([O-])c1ccc(Cl)c2nonc12	mHTT CaM bind 96 (no result: Pf apPOL block)
CCC(NC(=O)c1cn(C)c2ncccc12)c1cccs1 (stereo unspecified)	none
Cc1ccc(CN2CCN(Cc3ccccc3)CC2)cc1	none
COc1cc(/C=C(\C)[N+](=O)[O-])cc(Br)c1O	none
Cc1cc(C=O)c(C)n1C1CCCC1	none (no result: Pf apPOL block)
COc1cccc(C=C2Oc3cc(OC(=O)N(C)C)ccc3C2=O)c1	none
Cc1cccc(/C=C/c2nc3ccccc3c(=O)n2-c2cccc(O)c2)c1	none
CCN1C(=O)NC(=O)/C(=C/c2cn(CC(=O)NCc3ccco3)c3ccccc23)C1=O	mHTT CaM bind 51.0
Cc1ccc(CC2C(=O)N(C)C(=O)N(C)C2=O)s1	none
COc1cccc(CN2CCN(C)CC2)c1O	none
